Assay results: PMC11062922 (Nature Chemical Biology, 2023)

Key:
Set-up in all cases: species or system human, MV4-11 + K-562 + COLO205 + SK-N-BE2 + OVCAR-8
PLK1 = conditions: read-out: apparent Kd; compound concentrations: 100 nM and 1000 nM (sheet 'Samples'), CATDS: 1; n = 1
ROCK1 = conditions: read-out: apparent Kd; compound concentrations:100 nM and 1000 nM (sheet 'Samples'); n = 1
ROCK2 = conditions: read-out: apparent Kd; compound concentrations:100 nM and 1000 nM (sheet 'Samples'); n = 1

| SMILES | potency estimated from few doses (PLK1) [nM] | potency estimated from few doses (ROCK1) [nM] | potency estimated from few doses (ROCK2) [nM] |
| --- | --- | --- | --- |
| COc1cccc(C2=C(N(C)c3ccccc3)C(=O)NC2=O)c1 [SB-334865] | 1420 |  |  |
| C[C@@H]1CC[C@H](C(=O)NC2CCCCC2)CN1c1cc(-c2ccc3c(N)n[nH]c3c2)nc(N)n1 [GSK2291363A] |  | 2010 | 1450 |
